In all, about 33,000 sequences were measured (“e-score”: median about -0.053, highest 2% from about 0.38 on). The entries come from a sample that favours the highest values as a whole.

This assay addresses T1, SIX1 homeodomain (reference allele) (human, UniProt Q15475 108-198).
T1 sequence: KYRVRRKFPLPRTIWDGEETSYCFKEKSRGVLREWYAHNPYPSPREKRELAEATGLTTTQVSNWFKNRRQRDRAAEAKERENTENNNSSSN
Briefly: universal protein binding microarray; Universal all-10-mer PBM (8x60K, AMADID 030236), 300 nM GST-tagged protein, Alexa Fluor 488 anti-GST; buffer, salt, pH and temperature not stated (as in Berger); high values mean tight binding. The conditions noted are these: protein: ivt; tags: N-terminal GST; dsDNA, one strand shown. The procedure, abridged:
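Binding was expressed as 8-mer E-scores calculated with the Universal PBM Analysis Suite. The GST-tagged homeodomains, made by in vitro transcription/translation, were applied in duplicate at 300 nM final concentration to universal 'all 10-mer' protein binding microarrays (8×60K format).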
For ACCGATCG, the binding signal came out at 0.272 ± 0.0437 E-score.

Consider GAGCGATC, for which the binding signal was 0.279 ± 0.0379 E-score.

Take GGTATAAC: the binding signal worked out at 0.301 ± 0.0179 E-score.

With AAGACACC, the binding signal came to 0.347 ± 0.0269 E-score.

As for AGGATAAG, the binding signal was 0.181 ± 0.0696 E-score.

With ATATCAGA, the binding signal amounted to 0.408 ± 0.0495 E-score.

Turning to CTGAGATA, the binding signal stood at 0.248 ± 0.0841 E-score.

For ATATATAA, the binding signal was 0.298 ± 0.0548 E-score.

Take ATCCCCTG: the binding signal is 0.3344 ± 0.00285 E-score.

As to ATCACTGG, the binding signal came to 0.215 ± 0.00955 E-score.

With TGGATCCA, the binding signal is 0.295 ± 0.0443 E-score.

Regarding ATCACCAC, the binding signal was 0.262 ± 0.0152 E-score.

In the case of ATCGGATG, the binding signal came out at 0.252 ± 0.00376 E-score.

As for ATACCCAA, the binding signal is 0.401 ± 0.0166 E-score.

Take AATCCCGA: the binding signal worked out at 0.223 ± 0.0516 E-score.

Turning to TAGGATCA, the binding signal came out at 0.409 ± 0.017 E-score.

Take ATCCCGCG: the binding signal was found to be 0.323 ± 0.0328 E-score.

Regarding ATAACACC, the binding signal came out at 0.301 ± 0.039 E-score.

AATACCGG: the binding signal was found to be 0.273 ± 0.0276 E-score.

For ATAGGCAG, the binding signal was found to be 0.184 ± 0.025 E-score.

Take TAACACGA: the binding signal is 0.19 ± 0.0238 E-score.

Turning to AGGTATAA, the binding signal worked out at 0.242 ± 0.0818 E-score.

Consider AGAGATCT, for which the binding signal came to 0.198 ± 0.0724 E-score.

On to ACACCTAA, for which the binding signal came out at 0.261 ± 0.0204 E-score.

For TCAGATCA, the binding signal was 0.243 ± 0.0928 E-score.

With ATGGATCG, the binding signal amounted to 0.345 ± 0.0571 E-score.

For the sequence ATCTCAAC, the binding signal was found to be 0.233 ± 0.0413 E-score.

In the case of CGCATACC, the binding signal was 0.266 ± 0.0145 E-score.

Consider ATAGTACG, for which the binding signal was 0.209 ± 0.0147 E-score.

Regarding CCATATAC, the binding signal came to 0.29 ± 0.00643 E-score.

With CAGATACA, the binding signal was determined as 0.355 ± 0.0318 E-score.

As for ATACGCGG, the binding signal worked out at 0.182 ± 0.0649 E-score.

Turning to ATCGGGGG, the binding signal was found to be 0.223 ± 0.00524 E-score.

ATACCTAA: the binding signal came to 0.273 ± 0.0487 E-score.

Regarding ATCACATC, the binding signal came to 0.284 ± 0.0264 E-score.

As to CACACCTC, the binding signal came to 0.267 ± 0.0486 E-score.

In the case of TCACCTGA, the binding signal came out at 0.165 ± 0.00229 E-score.

For CAATATCG, the binding signal came out at 0.296 ± 0.0508 E-score.

Turning to TATCAGAA, the binding signal was determined as 0.354 ± 0.0409 E-score.

ACGGTGAT: the binding signal is 0.181 ± 0.00713 E-score.

ACGATCGT: the binding signal was found to be 0.154 ± 0.0131 E-score.

For the sequence GATCTATA, the binding signal stood at 0.298 ± 0.0183 E-score.

On to ATGCCAGG, for which the binding signal was determined as 0.161 ± 0.00747 E-score.

For the sequence CTGCGATC, the binding signal was 0.322 ± 0.0185 E-score.

On to GAGAGATA, for which the binding signal was found to be 0.323 ± 0.0528 E-score.

With ATTTGATC, the binding signal came out at 0.215 ± 0.0531 E-score.

Consider ACTAATCC, for which the binding signal worked out at 0.228 ± 0.027 E-score.

Regarding ACCAGATC, the binding signal was found to be 0.349 ± 0.0234 E-score.

In the case of AAGTATAA, the binding signal was 0.184 ± 0.123 E-score.

As to ATAAGTAT, the binding signal was determined as 0.235 ± 0.0716 E-score.

For the sequence CTGATCCC, the binding signal worked out at 0.416 ± 0.02 E-score.

As for GTATCGTA, the binding signal came to 0.4227 ± 0.00184 E-score.

On to CGAGATCA, for which the binding signal came to 0.287 ± 0.035 E-score.

Take ATCTGAGA: the binding signal amounted to 0.292 ± 0.0452 E-score.

Consider AGGGTGAT, for which the binding signal is 0.366 ± 0.00952 E-score.

As for CTATCCAG, the binding signal came out at 0.199 ± 0.0567 E-score.

CCGATCCC: the binding signal turned out to be 0.412 ± 0.0499 E-score.

For the sequence ACAGATAC, the binding signal worked out at 0.341 ± 0.00624 E-score.

In the case of GAGATCCA, the binding signal came to 0.332 ± 0.0213 E-score.

Turning to TATCTGCA, the binding signal was determined as 0.284 ± 0.0307 E-score.

With ATGTATTA, the binding signal came to 0.241 ± 0.0485 E-score.

Consider GGATCCTA, for which the binding signal worked out at 0.377 ± 0.0205 E-score.

For the sequence ATATCCCA, the binding signal came out at 0.418 ± 0.0119 E-score.

Consider TAACGATA, for which the binding signal came out at 0.315 ± 0.0478 E-score.

Consider ATACCCCG, for which the binding signal is 0.4703 ± 0.00344 E-score.

For ATCATCGC, the binding signal was 0.326 ± 0.0174 E-score.

As to ATGCGGTA, the binding signal came out at 0.265 ± 0.0333 E-score.

Regarding GCGTATAA, the binding signal came to 0.16 ± 0.104 E-score.

Take CGGTGATA: the binding signal stood at 0.4094 ± 0.00389 E-score.

Consider AGGTGTAA, for which the binding signal is 0.165 ± 0.116 E-score.

For ATCCGCCC, the binding signal worked out at 0.373 ± 0.0127 E-score.

In the case of ACACCCAC, the binding signal turned out to be 0.221 ± 0.0764 E-score.

Turning to TATACCGA, the binding signal turned out to be 0.339 ± 0.026 E-score.

As to CCGGTGTC, the binding signal amounted to 0.431 ± 0.0182 E-score.

On to ATCCGGTG, for which the binding signal was 0.405 ± 0.026 E-score.

Take TAGTGATA: the binding signal was found to be 0.415 ± 0.0394 E-score.

Take CTCATCTC: the binding signal was 0.158 ± 0.0133 E-score.

Regarding ACATATAT, the binding signal was determined as 0.252 ± 0.0998 E-score.

As for CAAAGATC, the binding signal turned out to be 0.209 ± 0.0122 E-score.

As to AAAAGGAT, the binding signal was determined as 0.163 ± 0.102 E-score.

As to AGATAGCT, the binding signal was 0.178 ± 0.0771 E-score.

For ATCGAGAC, the binding signal came to 0.217 ± 0.013 E-score.

GGGTGTCA: the binding signal is 0.4698 ± 0.00156 E-score.

As for GATCGATA, the binding signal is 0.408 ± 0.0108 E-score.

As to CGGTGTAA, the binding signal amounted to 0.257 ± 0.00735 E-score.

Regarding CCGGATTC, the binding signal was determined as 0.249 ± 0.0385 E-score.

For the sequence CCGTGATA, the binding signal was determined as 0.348 ± 0.0248 E-score.

CGATATAG: the binding signal turned out to be 0.362 ± 0.0306 E-score.

For the sequence GATCCTGC, the binding signal is 0.353 ± 0.0135 E-score.

On to AATACCCT, for which the binding signal turned out to be 0.384 ± 0.0168 E-score.

As for CGGATCGA, the binding signal was found to be 0.34 ± 0.0821 E-score.

On to GACGATCC, for which the binding signal worked out at 0.387 ± 0.0391 E-score.

Regarding AAGATCAC, the binding signal amounted to 0.239 ± 0.0239 E-score.

As for GTGATATA, the binding signal is 0.419 ± 0.016 E-score.

On to CCTGGATA, for which the binding signal amounted to 0.313 ± 0.0384 E-score.

For CGATATAC, the binding signal turned out to be 0.405 ± 0.0197 E-score.

For CCTATCGC, the binding signal was 0.29 ± 0.0221 E-score.

For the sequence ACCCGGGA, the binding signal came out at 0.311 ± 0.0112 E-score.

Take AATCCATA: the binding signal is 0.214 ± 0.0274 E-score.

With AGATATTG, the binding signal stood at 0.311 ± 0.0669 E-score.

Consider AATGATCG, for which the binding signal was 0.152 ± 0.117 E-score.

In the case of AGTATCTC, the binding signal was found to be 0.376 ± 0.0377 E-score.

In the case of AATACTAT, the binding signal came to 0.278 ± 0.0809 E-score.

Take ACACGACT: the binding signal stood at 0.162 ± 0.0387 E-score.

On to AGATGATA, for which the binding signal is 0.432 ± 0.0425 E-score.

For ACCCAGCT, the binding signal was found to be 0.181 ± 0.00331 E-score.

For the sequence TATATCGA, the binding signal is 0.387 ± 0.0436 E-score.

With CAGATACG, the binding signal was 0.334 ± 0.0281 E-score.

In the case of AAACCCGG, the binding signal worked out at 0.163 ± 0.0401 E-score.

Turning to TAATATTA, the binding signal came to 0.161 ± 0.0729 E-score.

(Values after PMC10668032, “Altered binding affinity of SIX1-Q177R correlates with enhanced WNT5A and WNT pathway effector expression in Wilms tumor”.)
